Measurements as given in the supplement of paper PMC12669032.

How the values were obtained:
Assay in all cases: growth AUC relative to DMSO control (median of replicates) (fraction); higher = more growth (less inhibition), active = hit call of the paper
Settings in all cases: 20 µM; 24 h;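 active = AUC reduced over 20% with Padj below 0.05 in at least 2 of 3 replicates; inactive = otherwise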
[1] = tested on: Akkermansia muciniphila
Method in brief: (§1)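 Area under the growth curve was normalised to the plate median of solvent-only wells, or to row and column medians on the industrial chemical plate. Growth curves came from anaerobic gut bacterial monocultures in mGAM at 37 °C, seeded at OD600 0.05 with 20 µM compound (1% DMSO), and read at OD600 hourly for 24 h with the minimum OD set to 0. The value is the median of three biological replicates grown on separate days.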

[2] = tested on: Bacteroides caccae
Method in brief: as §1

[3] = tested on: Bacteroides clarus
Method in brief: as §1

[4] = tested on: Bacteroides dorei
Method in brief: as §1

[5] = tested on: Bacteroides stercoris
Method in brief: as §1

[6] = tested on: Bacteroides thetaiotaomicron
Method in brief: as §1

[7] = tested on: Bacteroides uniformis
Method in brief: as §1

[8] = tested on: Bifidobacterium longum subsp. longum
Method in brief: as §1

[9] = tested on: Clostridium difficile
Method in brief: as §1

[10] = tested on: Collinsella aerofaciens
Method in brief: as §1

[11] = tested on: Coprococcus comes
Method in brief: as §1

[12] = tested on: Escherichia coli ED1a
Method in brief: as §1

[13] = tested on: Escherichia coli IAI1
Method in brief: as §1

[14] = tested on: Eubacterium rectale
Method in brief: as §1

[15] = tested on: Fusobacterium nucleatum subsp. animalis
Method in brief: as §1

[16] = tested on: Lactobacillus gasseri
Method in brief: as §1

[17] = tested on: Lactobacillus paracasei
Method in brief: as §1

[18] = tested on: Odoribacter splanchnicus
Method in brief: as §1

[19] = tested on: Parabacteroides distasonis
Method in brief: as §1

[20] = tested on: Parabacteroides merdae
Method in brief: as §1

Measured: growth AUC

COP(=O)(OC)O/C(C)=C/C(=O)N(C)C
inactive: [1] 1.15 | [2] 1.01 | [3] 0.988 | [4] 0.993 | [5] 1.02 | [6] 0.988 | [7] 1.02 | [8] 0.989 | [9] 0.987 | [10] 0.996 | [11] 1 | [12] 1 | [13] 0.997 | [14] 1.01 | [15] 0.937 | [16] 1.08 | [17] 1.06 | [18] 0.972 | [19] 0.905 | [20] 0.994

CSc1nc(N=[N+]=[N-])nc(NC(C)C)n1
inactive: [1] 0.963 | [2] 1.04 | [3] 0.993 | [4] 1.04 | [5] 0.975 | [6] 1.02 | [7] 1.07 | [8] 0.849 | [9] 1.02 | [10] 0.998 | [11] 0.963 | [12] 1.02 | [13] 1.01 | [14] 1.05 | [15] 0.812 | [16] 1.15 | [17] 0.938 | [18] 1.02 | [19] 1.02 | [20] 1

CCS(=O)c1c(C#N)nn(-c2c(Cl)cc(C(F)(F)F)cc2Cl)c1N (stereo not given)
inactive: [1] 0.952 | [2] 1.04 | [3] 0.996 | [4] 1.01 | [5] 1.04 | [6] 0.961 | [7] 0.959 | [8] 1.01 | [9] 1.02 | [10] 1.01 | [11] 0.99 | [12] 0.988 | [13] 0.995 | [14] 1.02 | [15] 1.04 | [16] 0.909 | [17] 1.02 | [18] 0.971 | [19] 0.949 | [20] 0.965

COC(=O)c1ccccc1S(=O)(=O)NC(=O)Nc1nc(C)nc(OC)n1
inactive: [1] 1.1 | [2] 1.02 | [3] 0.982 | [4] 1.01 | [5] 0.849 | [6] 0.995 | [7] 1.03 | [8] 1 | [9] 1.01 | [10] 0.957 | [11] 0.975 | [12] 0.963 | [13] 0.958 | [14] 1.05 | [15] 0.913 | [16] 0.934 | [17] 0.933 | [18] 1.07 | [19] 0.977 | [20] 0.962

CC(C)CC(C)c1sccc1NC(=O)c1cn(C)nc1C(F)(F)F (stereo not given)
inactive: [1] 0.99 | [2] 0.967 | [3] 0.94 | [4] 1.02 | [5] 1.07 | [6] 0.938 | [7] 0.942 | [8] 1.02 | [9] 1 | [10] 0.99 | [11] 0.984 | [12] 0.998 | [13] 0.946 | [14] 1.01 | [15] 1.04 | [16] 0.945 | [17] 1.02 | [18] 0.782 | [19] 0.856 | [20] 0.977

COC(=O)[C@@H](C)N(C(=O)Cc1ccccc1)c1c(C)cccc1C
inactive: [1] 0.957 | [2] 0.968 | [3] 0.98 | [4] 0.964 | [5] 0.954 | [6] 0.93 | [7] 0.897 | [8] 1.01 | [9] 0.998 | [10] 1.03 | [11] 0.978 | [12] 1.02 | [13] 1.02 | [14] 0.991 | [15] 0.913 | [16] 0.944 | [17] 0.979 | [18] 0.925 | [19] 0.948 | [20] 0.921

CS(=O)(=O)c1ccc(C(=O)C2C(=O)CCCC2=O)c(Cl)c1
inactive: [1] 0.92 | [2] 1.01 | [3] 1.01 | [4] 1.01 | [5] 1.04 | [6] 1.01 | [7] 1 | [8] 0.967 | [9] 1.11 | [10] 1.05 | [11] 0.974 | [12] 1.01 | [13] 1.03 | [14] 0.916 | [15] 1.05 | [16] 1.09 | [17] 1.03 | [18] 1.04 | [19] 1.04 | [20] 1.01

N#CN=C1SCCN1Cc1ccc(Cl)nc1
inactive: [1] 0.871 | [2] 1 | [3] 1 | [4] 0.967 | [5] 1.22 | [6] 0.999 | [7] 0.991 | [8] 1.04 | [9] 1.02 | [10] 0.98 | [11] 1.04 | [12] 0.966 | [13] 0.996 | [14] 0.979 | [15] 1.11 | [16] 1.03 | [17] 0.963 | [18] 1.02 | [19] 1.03 | [20] 1.01

ClC1(Cl)C2(Cl)C3(Cl)C4(Cl)C(Cl)(Cl)C5(Cl)C3(Cl)C1(Cl)C5(Cl)C24Cl (stereo not given)
inactive: [1] 0.866 | [2] 0.966 | [3] 0.972 | [4] 1.01 | [5] 1.06 | [6] 1 | [7] 0.937 | [8] 0.846 | [9] 1 | [10] 0.94 | [11] 0.986 | [12] 1.03 | [13] 0.989 | [14] 0.98 | [15] 0.997 | [16] 0.939 | [17] 0.897 | [18] 0.982 | [19] 1.03 | [20] 0.966

c1cc2c3c(cccc3c1)CC2
inactive: [1] 0.966 | [2] 1 | [3] 1 | [4] 1.01 | [5] 0.991 | [6] 0.999 | [7] 0.994 | [8] 0.961 | [9] 0.993 | [10] 0.995 | [11] 1 | [12] 1.01 | [13] 1.01 | [14] 1.05 | [15] 1.07 | [16] 1.05 | [17] 1.01 | [18] 1.01 | [19] 1.01 | [20] 0.995

CCOc1cc(C(C)(C)C)ccc1C1COC(c2c(F)cccc2F)=N1 (stereo not given)
inactive: [1] 0.955 | [2] 0.941 | [3] 1 | [4] 1.03 | [5] 1.23 | [6] 0.978 | [7] 0.958 | [8] 1.02 | [9] 0.942 | [10] 0.987 | [11] 0.996 | [12] 0.998 | [13] 1.02 | [14] 1 | [15] 1.08 | [16] 0.932 | [17] 1.01 | [18] 1.04 | [19] 0.891 | [20] 0.878

O=C(O)C(F)(F)C(F)(F)C(F)(F)C(F)(F)C(F)(F)C(F)(F)F
inactive: [1] 0.965 | [2] 1.03 | [3] 1 | [4] 1.01 | [5] 1 | [6] 1 | [7] 1.02 | [8] 1.04 | [9] 1 | [10] 1.02 | [11] 1 | [12] 0.998 | [13] 1 | [14] 1.01 | [15] 0.955 | [16] 1.03 | [17] 1.01 | [18] 1 | [19] 1.08 | [20] 1.03

CON(C)C(=O)Nc1ccc(Cl)c(Cl)c1
inactive: [1] 0.949 | [2] 1.05 | [3] 1 | [4] 1.04 | [5] 0.954 | [6] 1 | [7] 1 | [8] 0.953 | [9] 0.999 | [10] 1.06 | [11] 1 | [12] 1.02 | [13] 0.977 | [14] 0.95 | [15] 0.936 | [16] 1.01 | [17] 0.996 | [18] 0.981 | [19] 1.01 | [20] 1
